FadD28 binding = inhibitors of FadD28 bisubstrate probe binding, primary screen, biochemical, fluorescence polarization, single point. actives 0.22% (n = 360,000). Mycobacterium tuberculosis FadD28 fatty-acid-AMP ligase. inhibition, % at 12.5 µM; in the data active = inhibition above about 8.5%, passing the limit was not always enough
PrP UTR inh = inhibition of PrP 5' UTR reporter expression; cell-based PrP 5' UTR mRNA reporter, plate reader; inhibition, % (no concentration beside the values); actives 0.35% (n = 340,000); in the data active = inhibition above about 52%
PfHsp40 yeast = rescue of yeast from PfHsp40 toxicity, primary screen, S. cerevisiae, ATP luminescence; S. cerevisiae expressing PfHsp40, growth rescue; growth rescue, % at 12.5 µM; actives 0.68% (n = 340,000); in the data active = growth rescue above about 28%, passing the limit was not always enough;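 also: yeast W303a lacking pdr1 and pdr3 grown in galactose medium; growth measured after three days at 30 °C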
BioA inh = M. tuberculosis BioA enzyme inhibitors, primary screen, biochemical, plate reader, single point, HTS; 7,8-diaminopelargonic acid synthase BioA (Mycobacterium tuberculosis); purified M. tuberculosis BioA enzyme; inhibition, % at 9.99 µM; actives 0.096% (n = 360,000); AID 602481, 2012; in the data active = inhibition above about 40%
TcdB GH inh = TcdB glycohydrolase inhibitors, primary screen, biochemical, single point, plate reader; TcdB glycohydrolase enzymatic assay; inhibition, % at 9.99 µM; actives 0.24% (n = 350,000); AID 652162, 2013; in the data active = inhibition above about 10%
Hits are given with their value; . = inactive; ? = inconclusive; / = no result shown. A selection: hits, their analogues and other compounds. The true share with any hit is near 1.1%.

SMILES | FadD28 binding | PrP UTR inh | PfHsp40 yeast | BioA inh | TcdB GH inh
O=C(O)CSc1nnc(-c2ccccc2O)n1Cc1ccccc1 | . | . | . | . | /
O=C(CCNS(=O)(=O)c1ccc(OC(F)(F)F)cc1)N1CCCC1 | . | . | . | . | .
Cc1c(C(=O)Nc2ccc3c(c2)OCCO3)sc2nc(-c3ccccc3)cn12 | . | . | 144.9 | . | .
CCC(=O)Nc1cccc(-n2nnnc2SCC(=O)c2ccc(C)c(C)c2)c1 | 10.6 | . | . | / | .
Cc1ccc(CN2C(=O)CCC2C(=O)NC(C)C)cc1 (centres undefined) | . | . | 78 | . | /
COc1ccc(N(C(=O)c2ccco2)S(=O)(=O)c2cccs2)cc1 | . | . | . | . | /
CCCCOC(=O)/C=C/c1ccc(OC(=O)OC)c(OC(=O)OC)c1 | . | . | 287 | / | /
Clc1ccc(CCC(Cn2ccnc2)Sc2c(Cl)cccc2Cl)cc1 (centres undefined) | . | . | 119.9 | . | .
Cc1cccc(CN2CCN(c3ncccn3)CC2)c1 | . | . | . | . | 13
COC(=O)c1ccc(/C=C/c2ccc3cccc(OC(C)=O)c3n2)cc1 | . | . | 140 | / | /
N=c1oc2ccccc2cc1-c1nc(-c2ccc(Cl)cc2)cs1 | . | . | 86 | . | /
COc1ccc(-c2ccc([C@H]3[C@@H](CO)N(C(=O)C4CC4)[C@H]3C#N)cc2)cc1 | / | / | / | . | .
C[C@@H]1CN([C@@H](C)CO)C(=O)CCCn2nncc2CO[C@H]1CN(C)Cc1ccc(C(=O)O)cc1 | / | / | / | / | .
C#CCOCCOCCOCCNc1nc(N2CCN(C(=O)CCCCCCCCCCNC(=O)[C@H](CO)n3cc(CCCSC)nn3)CC2)nc(N2CCN(C(=O)CCCCCCCCCCNC(=O)[C@H](CCCN=C(N)N)n3cc(C[C@@H](C)CC)nn3)CC2)n1 | ? | . | 30.0 | . | /
CC(=O)Oc1ccc2nc(/C=C/c3ccccc3)oc(=O)c2c1 | . | . | . | . | 12.3
COC(=O)c1ccc([C@H](NC(=O)c2ccco2)[C@]2(C)C[C@H]2C2CCCCC2)cc1 | . | . | 68 | . | .
CC=Cc1ccc2n(c1=O)C[C@H]1[C@H](CO)[C@@H](C(=O)NCC)[C@@H]2N1C(=O)Nc1cc(F)ccc1F (mixture of isomers) | / | / | / | . | .
CC(=O)N(C)C[C@H]1Oc2cc(C#C[C@@H](C)O)ccc2S(=O)(=O)N([C@@H](C)CO)C[C@H]1C | / | / | / | . | .
N#C/C(=C(/O)COC(=O)Cc1c[nH]c2ccccc12)c1nc2ccccc2[nH]1 | . | . | 80 | . | /
N#C/C(=C\c1ccc(O)c(O)c1)C(=O)c1ccc(O)c(O)c1 | . | . | . | . | .
Cc1onc(-c2c(Cl)cccc2Cl)c1C(=O)N/N=C(\N)COc1ccc(Cl)cc1 | . | . | 599 | / | /
COc1ccc(CC(=O)Nc2nccs2)cc1OC | . | . | . | / | /
Cc1ccc(Cl)cc1NC(=O)C1CC(=O)Nc2ncnn21 (centres undefined) | . | . | . | . | .
CCOC(=O)c1cnc(-n2nc(C)cc2C)nc1NC1CCCCC1 | . | . | 91.8 | . | /
Cc1ccccc1Cn1nnc(C(=O)Nc2ccc3c(c2)OCCO3)c1N | . | . | 105.8 | . | .
SMILES | FadD28 binding | PrP UTR inh | PfHsp40 yeast | BioA inh | TcdB GH inh
CCCn1c(C)cc(C(=O)COc2ccc(C)nc2[N+](=O)[O-])c1C | . | . | . | . | .
Cc1ccc(-n2c(CNCc3ccc(F)cc3)nc3ccccc3c2=O)cc1 | . | . | 55 | . | .
C/C=C/c1cnc2c(c1)C(=O)N([C@H](C)CO)C[C@H](C)[C@@H](CN(C)Cc1ccccc1)O2 | / | / | / | . | .
COCC(=O)Nc1ccc2c(c1)OC[C@@H](C)N(CC1CCCCC1)C[C@H](C)[C@@H](OC)CN(C)C2=O | / | / | / | . | .
C[C@@H]1CN([C@H](C)CO)C(=O)c2cccc(NS(=O)(=O)c3cn(C)cn3)c2O[C@H]1CN(C)C(=O)Nc1ccc2c(c1)OCO2 | / | / | / | . | .
C[C@@H]1CN([C@@H](C)CO)C(=O)c2cc(NC(=O)NC3CCCCC3)ccc2O[C@@H]1CN(C)S(=O)(=O)c1ccc(F)cc1 | / | / | / | . | .
COc1cc(/C=N/NC2=NCCCCC2)ccc1O | . | . | . | . | 14.2
CS(=O)(=O)N1[C@H](CO)[C@@H](c2ccc(-c3ccccc3F)cc2)[C@@H]1C#N | / | / | / | . | .
Cn1cccc1-c1cc(C(=O)N/N=C/c2cc(Br)ccc2O)[nH]n1 | . | . | 124.6 | . | .
O=C1C2ON(c3ccccc3)C(c3ccncc3)C2C(=O)N1c1ccccc1 (centres undefined) | . | . | . | / | /
C#CCOCCOCCOCCNc1nc(N2CCN(C(=O)CCCCCCCCCCNC(=O)[C@H](CO)n3cc(CCCSC)nn3)CC2)nc(N2CCN(C(=O)CCCCCCCCCCNC(=O)[C@H](CCCCN)n3cc(CCO)nn3)CC2)n1 | . | . | . | . | .
